Data on 68 molecules can be found in PubChem BioAssay AID540256 (National Center for Advancing Translational Sciences (NCATS), 2011).

Structures are written as SMILES. In all, about 300,000 compounds went through this assay and about 3,700 (1.2%) were called active. Another 20% or so got no clear call; they are omitted. Calls come from the whole dose curve; tested in HEK293 cells. Shown is part of a subset that was picked to be rich in actives. Entries that show only a call come without a potency.
Potency is the fitted concentration of half-maximal effect.

The assay in a line: qHTS for Inhibitors of binding or entry into cells for Lassa Virus. Note: nearly all actives have a fitted effect of over 50% in size. As to conditions: Lassa virus pseudotype entry inhibition, cell reporter; series mostly up to 37.9 µM.
In the case of `O=C(c1ccc(N2CCOCC2)c([N+](=O)[O-])c1)N1CCN(c2ccccc2F)CC1`, the Potency entry was “inactive”.
On to `COc1ccc(NS(=O)(=O)c2ccc(N3CCOCC3)c(NC(=O)/C=C/C(=O)O)c2)cc1`, for which the Potency result was “inactive”.
In the case of `COc1cccc(C(=O)Nc2ccc(NC(=O)c3ccco3)cn2)c1`, the Potency result is “inactive”.
Under `CCOC(=O)N1CCC(NC(=O)c2cnn(-c3cccc(C)c3)c2C2CCN(C(=O)OC(C)(C)C)CC2)CC1` stands “inactive”.
With `O=C(Nc1c(Br)cc2c(c1Br)Cc1ccccc1-2)C(F)(F)F`, the Potency entry was “inactive”.
For `CN(C)CCCn1c(N)c(C#N)c2nc(C#N)c(C#N)nc21`, the Potency is 15.8 µM (active).
For the molecule `COc1cccc(N(C(=O)c2snc(C(N)=O)c2N)C(C(=O)NCC2CCCO2)c2c[nH]c3ccccc23)c1` (stereo not drawn), the Potency is 5.62 µM (active).
On to `Cc1cccc(N2CCN(C(=O)CCn3c(=O)c4cccn4c4cccnc43)CC2C)c1` (stereo not drawn), for which the Potency is 7.94 µM (active).
Under `Cc1ccc(C)c(NC(=O)CN(C)C(=O)COc2ccc3ccccc3c2)c1` stands “inactive”; under `Cc1ccc(SCC(=O)N2CCN(c3ccc(F)cc3)CC2)cc1`, “inactive”.
Turning to `O=C(Cn1cnc2ccccc2c1=O)NNC(=O)c1ccccc1F`, the Potency entry is “inactive”.
Turning to `CC(Sc1nc2ccccc2c(=O)n1Cc1ccco1)C(=O)c1ccccc1` (stereo not drawn), the Potency was 4.11 µM (active).
As for `O=C(O)CN1CCN(C(c2ccccc2)c2ccccc2)CC1`, the Potency entry was “inactive”.
`Cc1ccc(NC(=O)c2ccc3[nH]c(C)cc(=O)c3c2)c(C)c1`: the Potency result is “inactive”.
Take `Cc1ccc(N(C(=O)c2sc(C)nc2C)C(C(=O)NC(C)(C)C)c2ccncc2)cc1` (stereo not drawn): the Potency result is “inactive”.
Consider `CCN(CC)c1ccc(S(=O)(=O)N2CCCCC2)cc1NC(=O)C1=COCCO1`, for which the Potency result was “inactive”.
`Cc1ccc(NC(=O)C(C)OC(=O)C2CC3CCCC(C2)C3=O)cc1S(=O)(=O)N1CCOCC1` (stereo not drawn): the Potency result was “inactive”.
For `COc1ccc(C(=O)COC(=O)c2c(C)noc2C)cc1Cl`, the Potency entry is “inactive”.
As for `Cc1ccccc1N1CC(C(=O)Nc2nnc(SCCC3OCCO3)s2)CC1=O` (stereo not drawn), the Potency entry was “inactive”.
Regarding `COc1ccc(N(CC(=O)Nc2cc(OC)cc(OC)c2)S(=O)(=O)c2c(C)n[nH]c2C)cc1`, the Potency result was “inactive”.
As for `COC1=CC(=O)OC(c2ccc(OC)cc2)C1` (stereo not drawn), the Potency entry was “inactive”.
As for `COc1ccc(CCNC(=S)N2CCN(S(=O)(=O)c3ccc(Cl)cc3)CC2)cc1`, the Potency entry is “inactive”.
On to `CC(=O)c1ccc(NC(=O)COc2ccccc2-c2nc(-c3ccccc3)no2)cc1`, for which the Potency entry is “inactive”.
As to `Cc1noc(NS(=O)(=O)c2ccc(N/C=C/C(=O)c3ccccc3)cc2)c1C`, the Potency result is “inactive”.
As for `CC(=O)COc1ccc2c(-c3ccccc3)cc(=O)oc2c1`, the Potency result is “inactive”.
As to `CCOC(=O)Nc1ccc(NC(=O)OCC)cc1`, the Potency entry is “inactive”.
Consider `CN(C)S(=O)(=O)c1cccc(NC(=O)COC(=O)C2(c3ccccc3F)CCCC2)c1`, for which the Potency was 4.11 µM (active).
In the case of `CCc1ccc(NS(=O)(=O)c2ccc3[nH]cc(C(=O)NCCc4cccc(C)c4)c(=O)c3c2)cc1`, the Potency entry was “inactive”.
As for `COc1ccc(-c2csc(NC(=O)CCCc3cccs3)n2)cc1`, the Potency result is “inactive”.
As to `CC(=O)NC1(c2ccc(F)cc2)CCN(C(=O)c2c(F)cccc2F)CC1`, the Potency entry is “inactive”.
Under `O=C(Nc1cccc(S(=O)(=O)N2CCOCC2)c1)C12CC3CC(CC(C3)C1)C2` stands “inactive”; under `COc1ccc(C2=Nc3cc(C)ccc3OC2)cc1`, 10 µM (active); under `COCCN(C(=O)C(C)N1C(=O)c2ccccc2C1=O)c1c(N)n(CC(C)C)c(=O)[nH]c1=O` (stereo not drawn), “inactive”.
For `COc1ccc(OCCNC(=O)c2cc(C3CC3)nc3c2cnn3C(C)C)cc1`, the Potency entry is “inactive”.
Under `Cc1c(C)c2c(OCC(=O)NCCCO)cc3c(c2oc1=O)CCC(C)(C)O3` stands “inactive”; under `Cc1ccc(-c2noc(CCC(N)=O)n2)cc1`, “inactive”.
In the case of `CCCCN(CC(=O)Nc1cccc(S(=O)(=O)N2CCCC2)c1)Cc1nc2ccccc2c(=O)[nH]1`, the Potency entry is “inactive”.
With `Cc1nc(/N=C(\N)NC(=O)NC2CCCCC2)nc2ccccc12`, the Potency was 22.4 µM (active).
Consider `Cc1nc(N2CCC(C)CC2)c2c(C)c(C(=O)Nc3cc(F)ccc3C)sc2n1`, for which the Potency entry was “inactive”.
Under `NC(=O)c1ccccc1N(Cc1ccccc1)S(=O)(=O)c1ccccc1` stands “inactive”.
`CC(=O)c1ccc(OC(NC(=O)Cc2ccccc2)C(Cl)(Cl)Cl)cc1` (stereo not drawn): the Potency result is “inactive”.
As for `COc1ccc(/C=C2\CCCC3C2=NN(C(=O)c2scnc2C)C3c2ccc(OC)cc2)cc1` (stereo not drawn), the Potency was 1.03 µM (active).
As for `CCC1(C)Cc2c(sc3[nH]c(=S)n(Cc4ccccc4)c(=O)c23)CO1` (stereo not drawn), the Potency is 5.62 µM (active).
Turning to `CCOC(=O)N1CCN(C(=O)c2ccccc2N(Cc2ccccc2)S(=O)(=O)c2ccc(OC)cc2)CC1`, the Potency is 7.08 µM (active).
To `CN(Cc1cnccn1)C(=O)c1cc(COc2cccc(C(F)(F)F)c2)on1` belongs “inactive”; to `COc1ccc(N=C2C=CC(=O)O2)cc1`, “inactive”.
Regarding `CCC(=O)/C(=C(/O)c1ccccc1)c1nc2ccccc2[nH]1`, the Potency result is “inactive”.
As to `O=[N+]([O-])c1ccc(N=NNc2ccc([N+](=O)[O-])cc2)cc1`, the Potency result was “inactive”.
For the molecule `Cc1nc(C)c(C(=O)N(c2ccc(C)c(C)c2)C(C(=O)NCc2ccco2)c2ccccc2)s1` (stereo not drawn), the Potency is 4.61 µM (active).
For the molecule `COc1cc(C(=S)N2CCOCC2)cc(OC)c1OC(=O)c1ccc([N+](=O)[O-])cc1[N+](=O)[O-]`, the Potency result is “inactive”.
Under `CCOc1cc(C(=O)NCCc2csc3nc(-c4ccc(C)cc4)nn23)cc(OCC)c1OCC` stands “inactive”.
Turning to `COc1ccccc1OCc1nc2ccccc2s1`, the Potency is 10 µM (active).
Under `Cc1ccc(-c2csc(NC(=O)c3cnccn3)n2)cc1C` stands “inactive”.
Regarding `O=C(COc1ccccc1Cl)Nc1ccc2nc(SCC(=O)N3CCCC3)sc2c1`, the Potency result was “inactive”.
Take `Cc1[nH]n(C)c(=O)c1N=Nc1ccc(S(C)(=O)=O)cc1`: the Potency entry is “inactive”.
As to `C=C(C)COc1ccc(-c2n[nH]c(C)c2-c2ccccc2)c(O)c1`, the Potency is 1.78 µM (active).
As for `Cc1ccc(SCCC(=O)OCC(=O)Nc2ncc(Cl)cc2Cl)cc1`, the Potency entry was “inactive”.
Under `Cc1nc2cc3c(cc2s1)OCO3` stands “inactive”.
Under `O=C(Nc1ccccc1Cl)/C(Cl)=C(\Cl)S(=O)c1ccccc1` (stereo not drawn) stands 8.91 µM (active); under `Cc1noc(COc2ccccc2OCC(O)CNC(C)(C)C)n1` (stereo not drawn), “inactive”; under `CC(=O)/C(=N\Nc1ccc(Cl)cc1Cl)Sc1cccc2cccnc12`, 11.2 µM (active).
To `COc1cccc(C=CC(=O)C=CC=Cc2ccccc2)c1` belongs “inactive”; to `Cn1nnnc1SCC(=O)N1CCN(C(c2ccccc2)c2ccccc2)CC1`, “inactive”; to `OCc1ccc(-c2ccccc2)c(-c2ccccc2)c1`, “inactive”.
`CCOC(=O)c1c(NC(=O)C2(C)Cc3ccccc3C(=O)O2)sc2c1CCCC2` (stereo not drawn): the Potency entry is “inactive”.
Take `CN1CCN(c2ccc(S(=O)(=O)Nc3ccccc3)cc2[N+](=O)[O-])CC1`: the Potency result was “inactive”.
Take `NC(=O)C1(Nc2ccc(-c3ccccc3)cc2)CCCC1`: the Potency result was “inactive”.
As to `Cc1cc(=O)[nH]c(SCc2ccc(Cl)cc2)n1`, the Potency result was “inactive”.
